Active and inactive are the calls of the source.
Key:
[1] = E. coli DRC41 culture turbidity changes, primary screen, E. coli filamentation inducer project, strain DRC41, OD650, 48 h (AID 1152);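 also: E. coli MC1000 strain DRC41 lacking acrAB efflux pump and sulA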; details: E. coli DRC41 (acrAB sulA), higher = more signal, called active from +8 up or from −8 down
[2] = small-molecule binders of probe aLefty1, primary screen, biochemical, small-molecule microarray, 635/667 nm fluorescence (AID 1153); details: higher = more signal;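 also: score merges spot fluorescence with signal-to-noise ratio from the scanned slide images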
[3] = PSAC antagonists in infected red cells, primary screen, cell-based, P. falciparum Indochina, OD700, 1 h (AID 1154); details: P. falciparum Indochina infected RBC osmotic lysis, higher = more signal, called active from +8 up or from −8 down
[4] = PSAC antagonists in infected red cells, primary screen, cell-based, P. falciparum Indochina, OD700, 2 h (AID 1155);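 also: lysis reports solute entry through the parasite surface anion channel PSAC; channel blockers reduce lysis of infected cells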; details: P. falciparum Indochina infected erythrocytes, osmotic lysis OD700; higher = more signal, called active from +8 up or from −8 down
[5] = osmotic lysis modulators in infected erythrocytes, primary screen, PSAC antagonist project, cell-based, P. falciparum Indochina, OD700, 3 h (AID 1156); details: higher = more signal, called active from +8 up or from −8 down
[6] = PSAC antagonists in infected red cells, primary screen, cell-based, P. falciparum Indochina, OD700, 18 h (AID 1157); details: P. falciparum Indochina infected erythrocytes, osmotic lysis OD700, 18 h; higher = more signal, called active from +8 up or from −8 down
[7] = modulators of S6 phosphorylation in cells, primary screen, cell-based, A549, cytoblot, luminescence, serum-stimulated (AID 1158); details: A549 phospho-S6 cytoblot, 5 h, higher = more signal;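 also: serum-stimulated A549 lung adenocarcinoma cells; signal is phosphorylated S6 detected by cytoblot immunostaining with HRP secondary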
[8] = molecular target: NADPH oxidase 2 (Homo sapiens) (UniProt P04839); experiment: NOX2-dependent H2O2 signal modulators, primary screen, NOX inhibitor project, cell-based, HEK293-NOX2, PMA-stimulated, Amplex Red fluorescence (AID 1159); details: 45 min, higher = more signal, called active from +8 up or from −8 down; also: test concentration not given here
NADPH oxidase 2 (Homo sapiens), sequence (P04839 whole entry, looked up): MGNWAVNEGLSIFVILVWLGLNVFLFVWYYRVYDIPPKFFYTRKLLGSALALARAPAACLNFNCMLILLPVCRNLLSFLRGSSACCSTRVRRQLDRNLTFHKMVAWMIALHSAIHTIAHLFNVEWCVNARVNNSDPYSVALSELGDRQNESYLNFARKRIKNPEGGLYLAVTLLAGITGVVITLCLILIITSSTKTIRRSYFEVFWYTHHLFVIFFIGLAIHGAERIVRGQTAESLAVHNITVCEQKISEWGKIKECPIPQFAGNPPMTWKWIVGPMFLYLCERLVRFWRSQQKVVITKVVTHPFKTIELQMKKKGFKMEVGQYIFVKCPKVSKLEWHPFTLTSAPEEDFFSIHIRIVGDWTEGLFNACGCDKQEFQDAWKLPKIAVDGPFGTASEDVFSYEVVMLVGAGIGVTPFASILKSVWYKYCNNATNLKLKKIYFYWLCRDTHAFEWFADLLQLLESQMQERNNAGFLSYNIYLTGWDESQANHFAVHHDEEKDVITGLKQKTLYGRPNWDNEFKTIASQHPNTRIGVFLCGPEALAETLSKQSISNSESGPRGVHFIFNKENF

[9] = molecular target: NADPH oxidase 4 (Homo sapiens) (UniProt Q9NPH5); experiment: NOX4-dependent H2O2 signal modulators, primary screen, NOX inhibitor project, cell-based, HEK293-NOX4, tetracycline-induced, Amplex Red fluorescence (AID 1160); details: 45 min, higher = more signal, called active from +8 up or from −8 down
NADPH oxidase 4 (Homo sapiens), sequence (Q9NPH5 whole entry, looked up): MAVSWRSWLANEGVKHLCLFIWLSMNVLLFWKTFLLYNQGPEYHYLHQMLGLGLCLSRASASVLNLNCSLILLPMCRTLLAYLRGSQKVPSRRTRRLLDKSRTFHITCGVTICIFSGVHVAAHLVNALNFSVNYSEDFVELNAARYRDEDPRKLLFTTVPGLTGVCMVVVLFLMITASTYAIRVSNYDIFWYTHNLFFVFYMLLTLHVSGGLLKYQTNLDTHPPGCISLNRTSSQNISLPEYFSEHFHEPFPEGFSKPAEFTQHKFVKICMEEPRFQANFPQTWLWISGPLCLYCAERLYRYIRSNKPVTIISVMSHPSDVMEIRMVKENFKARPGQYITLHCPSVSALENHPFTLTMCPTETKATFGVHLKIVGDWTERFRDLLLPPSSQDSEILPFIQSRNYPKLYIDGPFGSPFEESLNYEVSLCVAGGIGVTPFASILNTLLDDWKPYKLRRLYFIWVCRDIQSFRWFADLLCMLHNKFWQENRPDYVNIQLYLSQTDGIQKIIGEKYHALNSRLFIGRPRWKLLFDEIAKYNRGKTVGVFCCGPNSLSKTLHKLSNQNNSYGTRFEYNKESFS

[10] = molecular target: NADPH oxidase 5 (Homo sapiens) (UniProt Q96PH1); experiment: NOX5-dependent H2O2 signal modulators, primary screen, NOX inhibitor project, cell-based, HEK293-NOX5, Amplex Red fluorescence (AID 1161); details: HEK293-NOX5, ionomycin, 45 min, higher = more signal
NADPH oxidase 5 (Homo sapiens), sequence (Q96PH1 whole entry, looked up): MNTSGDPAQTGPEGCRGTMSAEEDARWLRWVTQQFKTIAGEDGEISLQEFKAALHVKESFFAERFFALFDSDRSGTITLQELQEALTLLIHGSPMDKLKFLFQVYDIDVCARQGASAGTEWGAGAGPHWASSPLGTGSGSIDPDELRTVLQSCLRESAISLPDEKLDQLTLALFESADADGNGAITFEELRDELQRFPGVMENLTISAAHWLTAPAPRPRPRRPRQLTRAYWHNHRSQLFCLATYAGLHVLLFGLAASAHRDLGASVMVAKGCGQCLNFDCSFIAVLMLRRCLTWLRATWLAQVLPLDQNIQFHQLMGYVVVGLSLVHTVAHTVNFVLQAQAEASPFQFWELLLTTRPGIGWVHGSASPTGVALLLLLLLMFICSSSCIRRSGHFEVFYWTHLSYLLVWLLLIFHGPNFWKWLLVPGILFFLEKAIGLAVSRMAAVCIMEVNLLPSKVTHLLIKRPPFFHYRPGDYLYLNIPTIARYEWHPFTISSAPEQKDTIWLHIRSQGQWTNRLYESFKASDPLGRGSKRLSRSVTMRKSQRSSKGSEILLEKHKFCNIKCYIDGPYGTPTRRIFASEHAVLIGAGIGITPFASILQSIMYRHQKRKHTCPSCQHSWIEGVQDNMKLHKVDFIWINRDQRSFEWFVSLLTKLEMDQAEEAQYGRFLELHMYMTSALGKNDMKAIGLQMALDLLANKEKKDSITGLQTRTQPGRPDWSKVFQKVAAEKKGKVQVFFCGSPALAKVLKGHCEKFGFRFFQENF

[11] = A549 cell viability effects, profiling panel, calcein-AM fluorescence, 48 h, basal (AID 1162); details: higher = more signal; also: test concentration not given here
[12] = adipocyte viability effects, profiling panel, cell-based, 3T3-L1 adipocytes, calcein-AM fluorescence, 48 h, basal (AID 1163); details: 3T3-L1 adipocytes viability, higher = more signal; also: test concentration not given here
[13] = HepG2 cell viability effects, profiling panel, calcein-AM fluorescence, 48 h, basal (AID 1164); details: higher = more signal; also: test concentration not given here
[14] = MM1S cell viability effects, profiling panel, calcein-AM fluorescence, 48 h, basal (AID 1165); details: higher = more signal;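 also: viability of MM1S multiple myeloma cells under basal unstimulated conditions; test concentration not given here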
[15] = basal RPMI8226 viability, no added stimulus, profiling panel, cell-based, calcein-AM fluorescence, 48 h, PK04 Diversity Set (AID 1166); details: RPMI8226 myeloma viability, higher = more signal;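 also: cells grown under basal conditions without added stimulus; test concentration not given here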
[16] = basal HepG2 mitochondrial membrane potential changes, profiling panel, cell-based, JC-1 fluorescence, 24 h, 100 nL compound (AID 1167); details: higher = more signal; also: test concentration not given here
[17] = basal 3T3-L1 adipocyte mitochondrial potential changes, profiling panel, cell-based, JC-1 fluorescence, 3T3-L1 adipocytes, 24 h, 100 nL compound (AID 1168); details: JC-1 mitochondrial fluorescence, higher = more signal, called active from +8 up or from −8 down; also: test concentration not given here
[18] = basal RPMI8226 mitochondrial membrane potential changes, profiling panel, cell-based, JC-1 fluorescence, 24 h, 100 nL compound (AID 1169); details: RPMI8226 myeloma, JC-1 mitochondrial potential fluorescence, higher = more signal; also: test concentration not given here
[19] = basal MM1S mitochondrial membrane potential changes, profiling panel, cell-based, JC-1 fluorescence, 24 h, 100 nL compound (AID 1170); details: higher = more signal; also: test concentration not given here
[20] = A549 lung cancer cell viability effects, profiling panel, resazurin fluorescence, 24 h, PK04 Diversity Set (AID 1171); details: higher = more signal, called active from +8 up or from −8 down; also: test concentration not given here

COCCOC(=O)N1C(=O)[C@@]2(c3cc(C#Cc4ccc(OC)cc4)ccc31)[C@H](C(=O)N1CCN(c3ncccn3)CC1)[C@H]1C(=O)O[C@H](c3ccccc3)[C@H](c3ccccc3)N1[C@@H]2c1ccccc1OCCO
z-score [1]: 0.0325 (inactive) | composite z-score [2]: 0.406 | z-score [3]: 2.79 (inactive) | z-score [4]: 2.29 (inactive) | z-score [5]: 0.641 (inactive) | z-score [6]: 1.07 (inactive) | z-score [7]: -0.43 | z-score [8]: 0.405 (inactive) | z-score [9]: 0.152 (inactive) | z-score [10]: 1.06 | z-score [11]: -0.457 | z-score [12]: 0.0076 | z-score [13]: 0.149 | z-score [14]: 0.325 | z-score [15]: 0.204 | z-score [16]: 0.57 | z-score [17]: 2.03 (inactive) | z-score [18]: -0.403 | z-score [19]: -1.41 | z-score [20]: -0.785 (inactive)

COc1ccc(NN2C(C(O)c3ccccn3)C=CC3C(=O)N(C4CCCCC4)C(=O)C32)cc1 (stereo not given)
z-score [1]: 0.29 (inactive) | composite z-score [2]: 0.267 | z-score [3]: 3.45 (inactive) | z-score [4]: 0.539 (inactive) | z-score [5]: 0.34 (inactive) | z-score [6]: 0.536 (inactive) | z-score [7]: -0.552 | z-score [8]: -0.973 (inactive) | z-score [9]: -3.8 (inactive) | z-score [10]: -2.33 | z-score [11]: -0.834 | z-score [12]: 0.23 | z-score [13]: 1.44 | z-score [14]: -1.3 | z-score [15]: -3.2 | z-score [16]: -0.645 | z-score [17]: -0.089 (inactive) | z-score [18]: 0.201 | z-score [19]: -1.51 | z-score [20]: 0.342 (inactive)

Cc1c(NC(=O)/C(C#N)=C/C=C/c2ccc(N(C)C)cc2)c(=O)n(-c2ccccc2)n1C
z-score [1]: 0.504 (inactive) | composite z-score [2]: 0.628 | z-score [3]: 16.3 (active) | z-score [4]: 2.8 (inactive) | z-score [5]: -0.164 (inactive) | z-score [6]: 0.89 (inactive) | z-score [7]: -0.466 | z-score [8]: -2.41 (inactive) | z-score [9]: -1.51 (inactive) | z-score [10]: -0.807 | z-score [11]: 0.284 | z-score [12]: 0.257 | z-score [13]: 0.175 | z-score [14]: 0.232 | z-score [15]: 0.285 | z-score [16]: -0.545 | z-score [17]: 2.26 (inactive) | z-score [18]: -0.665 | z-score [19]: 1.64 | z-score [20]: 0.765 (inactive)

C=CCOC(=O)[C@H]1[C@@H]2C(=O)O[C@@H](c3ccccc3)[C@@H](c3ccccc3)N2[C@@H](c2ccc(OCCOC(=O)[C@H]3C[C@H]4C(=O)N[C@@H](Cc5ccccc5)C(=O)N4[C@H]3c3ccc(O)cc3)cc2)[C@]12C(=O)Nc1ccc(I)cc12
z-score [1]: -0.783 (inactive) | composite z-score [2]: -0.0162 | z-score [3]: 4.04 (inactive) | z-score [4]: 2.09 (inactive) | z-score [5]: 0.28 (inactive) | z-score [6]: 1.06 (inactive) | z-score [7]: -0.481 | z-score [8]: 2.07 (inactive) | z-score [9]: 1.18 (inactive) | z-score [10]: 2.35 | z-score [11]: -0.7 | z-score [12]: 0.664 | z-score [13]: 1.16 | z-score [14]: 0.0161 | z-score [15]: -0.321 | z-score [16]: 0.408 | z-score [17]: -0.118 (inactive) | z-score [18]: -0.59 | z-score [19]: -1.04 | z-score [20]: -0.0968 (inactive)

COc1ccc(C(O)C2C=CC3C(=O)N(Cc4ccccc4)C(=O)C3N2n2cnnc2)c2ccccc12 (stereo not given)
z-score [1]: -0.855 (inactive) | composite z-score [2]: 0.425 | z-score [3]: 0.782 (inactive) | z-score [4]: -0.11 (inactive) | z-score [5]: 1.57 (inactive) | z-score [6]: -1.58 (inactive) | z-score [7]: 2.01 | z-score [8]: -2.98 (inactive) | z-score [9]: -0.674 (inactive) | z-score [10]: -3.65 | z-score [11]: 0.0609 | z-score [12]: 0.936 | z-score [13]: 0.0591 | z-score [14]: 0.405 | z-score [15]: -1.34 | z-score [16]: -0.722 | z-score [17]: 0.895 (inactive) | z-score [18]: -0.992 | z-score [19]: -0.129 | z-score [20]: -0.96 (inactive)

CC(C)(C)N1CC=CC23O[C@@H]4C=CCOC(=O)[C@@H]4[C@H]2C(=O)N(CCCO)[C@@H]3C1=O (stereo not given in full)
z-score [1]: 0.799 (inactive) | composite z-score [2]: -0.429 | z-score [3]: -0.103 (inactive) | z-score [4]: -0.831 (inactive) | z-score [5]: 0.858 (inactive) | z-score [6]: -1.53 (inactive) | z-score [7]: 0.364 | z-score [8]: -0.693 (inactive) | z-score [9]: -0.00336 (inactive) | z-score [10]: -1.09 | z-score [11]: 0.495 | z-score [12]: 1.55 | z-score [13]: -0.0446 | z-score [14]: 0.656 | z-score [15]: -0.664 | z-score [16]: -0.57 | z-score [17]: -0.272 (inactive) | z-score [18]: -0.379 | z-score [19]: 0.745 | z-score [20]: -0.89 (inactive)

COc1ccc([Si](C)(C)[C@@H]2[C@@H](CCn3cc([C@H](O)c4ccccc4)nn3)O[C@]3(C(=O)N(Cc4ccc(N5CCOC5=O)cc4)c4ccccc43)[C@H]2C)cc1
z-score [1]: 1.34 (inactive) | composite z-score [2]: 0.142 | z-score [3]: 28.2 (active) | z-score [4]: 17.1 (active) | z-score [5]: 1.45 (inactive) | z-score [6]: 1.63 (inactive) | z-score [7]: 0.0719 | z-score [8]: 1.31 (inactive) | z-score [9]: 2.36 (inactive) | z-score [10]: 1.74 | z-score [11]: -0.0046 | z-score [12]: 0.417 | z-score [13]: 0.215 | z-score [14]: -1.06 | z-score [15]: -1.3 | z-score [16]: 1.67 | z-score [17]: 0.00306 (inactive) | z-score [18]: 0.417 | z-score [19]: -0.657 | z-score [20]: 0.595 (inactive)

O=C1NC(=O)C2C1C=CC(C(O)c1cc(C(F)(F)F)cc(C(F)(F)F)c1)N2Nc1ccc(Cl)cc1Cl (stereo not given)
z-score [1]: -2.29 (inactive) | composite z-score [2]: 0.546 | z-score [3]: 0.321 (inactive) | z-score [4]: 0.168 (inactive) | z-score [5]: -1.6 (inactive) | z-score [6]: 0.998 (inactive) | z-score [7]: -1.41 | z-score [8]: 0.128 (inactive) | z-score [9]: -5.87 (inactive) | z-score [10]: -2.22 | z-score [11]: -3.02 | z-score [12]: 0.0578 | z-score [13]: -2.76 | z-score [14]: -3.69 | z-score [15]: -3.56 | z-score [16]: -2.94 | z-score [17]: -1.19 (inactive) | z-score [18]: -0.387 | z-score [19]: 0.4 | z-score [20]: -1.24 (inactive)

COC(=O)[C@@]1(Cc2ccccc2)[C@H]2c3cc(C(=O)N4CCCC4)n(Cc4cc(F)cc5c4OCOC5)c3C[C@H]2CN1C(=O)c1ccccc1
z-score [1]: -1.14 (inactive) | composite z-score [2]: 0.0752 | z-score [3]: 2.98 (inactive) | z-score [4]: 0.589 (inactive) | z-score [5]: 0.804 (inactive) | z-score [6]: 0.715 (inactive) | z-score [7]: -0.163 | z-score [8]: 0.768 (inactive) | z-score [9]: 0.0378 (inactive) | z-score [10]: -0.652 | z-score [11]: -0.927 | z-score [12]: -0.888 | z-score [13]: 0.162 | z-score [14]: 0.464 | z-score [15]: -0.0133 | z-score [16]: 3.48 | z-score [17]: 0.0248 (inactive) | z-score [18]: -0.0359 | z-score [19]: -0.977 | z-score [20]: -0.522 (inactive)

Reference: PubChem BioAssay
